D2 ag-1 = HTS Assay for Allosteric Agonists of the Human D2 Dopamine Receptor: Primary Screen for Agonists. HEK293 T-REx D2 cells, calcium flux agonist mode. activation, % at 2 µM. 0.53% of 340,000 active. AID 485358, 2010;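 active = activation over 3 SD above normal in the single-dose calcium agonist read, cut at about 30% in these data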; note: 0% is about no effect
Target sequence (P14416 whole entry, looked up): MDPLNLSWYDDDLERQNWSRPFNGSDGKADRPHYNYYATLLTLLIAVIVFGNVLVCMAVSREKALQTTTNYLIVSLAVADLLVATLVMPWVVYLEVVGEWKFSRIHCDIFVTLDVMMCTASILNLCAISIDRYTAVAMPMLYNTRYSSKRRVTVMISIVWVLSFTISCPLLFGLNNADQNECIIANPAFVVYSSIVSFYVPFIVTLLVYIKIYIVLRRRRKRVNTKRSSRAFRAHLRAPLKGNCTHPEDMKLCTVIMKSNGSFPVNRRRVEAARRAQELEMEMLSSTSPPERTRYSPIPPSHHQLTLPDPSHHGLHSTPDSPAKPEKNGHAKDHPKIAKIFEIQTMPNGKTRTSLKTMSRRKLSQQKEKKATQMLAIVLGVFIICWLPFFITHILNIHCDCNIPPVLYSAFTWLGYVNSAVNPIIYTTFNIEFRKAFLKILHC
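In this primary screen, compounds producing a positive calcium signal within 180 s of addition to tetracycline-induced, force-coupled HEK293 Trex D2 cells are flagged; cells are dye-loaded with a no-wash calcium kit beforehand.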
D2 PAM-1 = Beta-Arrestin HTS for Positive Allosteric Modulators of the Human D2 Dopamine Receptor: Potentiators. 0.23% of 360,000 active. potentiation, % (concentration not given with the values). DiscoveRx D2 beta-arrestin cells, luminescence, 90 min; 100% = 57 uM dopamine signal; in the data active = potentiation above about 50%; inconclusive = mostly about 30% to 49%
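PathHunter D2 cells, attached overnight at 37 deg C, received compound in DMSO plus dopamine at EC20 (50 nM final) for 90 min at 37 deg C. Beta-arrestin recruitment was read as luminescence after 1 h with detection reagent at ambient temperature.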
D2 ag-2 = Beta-Arrestin HTS for Positive Allosteric Modulators of the Human D2 Dopamine Receptor: Agonists; D(2) dopamine receptor (Homo sapiens), P14416; DiscoveRx PathHunter D2 beta-arrestin, luminescence, 90 min; 100% = 57 uM dopamine signal; activation, % (no concentration beside the values); 0.084% of 360,000 active; AID 624465, 2012; in the data active = activation above about 40%; inconclusive = between about 15% and that limit
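DiscoveRx PathHunter D2 beta-arrestin cells (2,100/well) attached overnight, then compound-stimulated 90 min at 37 C in HBSS/10 mM HEPES/0.1% Tween-20 buffer; beta-galactosidase complementation read by luminescence after 1 h at ambient temperature. Dopamine 57 uM final (EC100) as control.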
D2 PAM-2 = HTS Assay for Positive Allosteric Modulators of the Human D2 Dopamine Receptor: Primary Screen for Potentiators; HEK293 T-REx D2, calcium flux, EC20 dopamine potentiation; potentiation, % at 10 µM; 0.34% of 340,000 active; AID 485347, 2010;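 active = potentiation over 3 SD above the plate norm, cut at about 30% in these data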; note: 0% is about no effect
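Using a no-wash calcium dye in inducible, force-coupled HEK293 Trex cells expressing D2, we tracked fluorescence each second for 180 s after compound, then for 180 s after EC20 dopamine to detect augmented signalling.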
D2 antag = HTS Assay for Allosteric Antagonists of the Human D2 Dopamine Receptor: Primary Screen for Antagonists | 2% of 340,000 active | HEK293 TREx D2 cells, calcium flux, dopamine EC80 | AID 485344, 2010 | inhibition, % at 10 µM; in the data active = inhibition above about 30%; inactive = below that, where a call was filed; note: 0% is about no effect
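HEK293 T-REx D2 cells, tet-induced, calcium dye no-wash. Cpd pintool add, 180 s kinetic, then EC80 DA, 180 s kinetic. Ca flux read.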
* marks the source's active call; other numbers are inactive results; ? = inconclusive; . = no result shown. A selection: hits, their analogues and other compounds. The true share with any hit is near 2.4%.

SMILES	D2 ag-1	D2 PAM-1	D2 ag-2	D2 PAM-2	D2 antag
CCN1CCN(C(=O)c2ccc3c(c2)N(Cc2ccc(Cl)cc2)C(=O)c2ccccc2S3=O)CC1 (stereo unspecified)	-1	.	.	-19	.
O=C(c1ccco1)N1CCN(Cc2c(F)cccc2Cl)CC1	.	-15	-2	.	.
CCOC(=O)c1cccc(NC(=O)C2CCN(S(=O)(=O)c3cn(C)cn3)CC2)c1	1	.	.	2	.
COc1cc(/C=C2\SC(c3ccc(C)cc3)=NC2=O)ccc1O	4	-17	-4	-4	32*
CCN(CC)CCOc1cccc(C(C)C)c1	2	-31	3	.	73*
Cc1csc2nc(COc3ccccc3NC(=O)c3ccco3)cc(=O)n12	-1	.	.	1	.
CN(C)CCCNC(=O)/C(=C\c1ccc(-c2cccc([N+](=O)[O-])c2)o1)NC(=O)c1ccccc1	1	-10	0	-1	37*
Fc1cccc(F)c1CN1CCN(c2ncccn2)CC1	33*	21	?	-14	-3
COc1ccc(Br)cc1C1Nc2ccccc2C(=O)N1NC(=O)c1ccncc1 (stereo unspecified)	0	-36	-1	30*	2
Cc1cccc(NC(=O)Cn2cnc3sc(C)c(S(=O)(=O)N4CCC(C)CC4)c3c2=O)n1	-1	2	3	22	32*
CC1CN(C(=O)CCC(=O)N2CCN(c3cccc(C(F)(F)F)c3)CC2)c2ccccc2O1 (stereo unspecified)	0	-14	1	30*	41*
CCC(Sc1nnc(C)n2c1cc1occc12)C(=O)Nc1ccccc1OC (stereo unspecified)	-1	.	.	0	.
CCOC1OC(=O)C(Cl)=C1Nc1ccc(C)cc1 (stereo unspecified)	-1	-7	-2	-1	3
CCCCC(=O)N/N=C/c1ccc(N2CCOCC2)c([N+](=O)[O-])c1	1	-5	-1	8	59*
O=C(CSc1ccccc1)Nc1ccc2c(c1)OCCO2	1	-6	-1	-6	8
Cc1ccc(C(=O)Nc2ccc3c(c2)OCO3)cc1NC(=O)c1ccco1	1	4	-19	-3	48*
O=C(CCc1ccccc1)N(Cc1cccnc1)c1nc2c(F)cc(F)cc2s1	.	.	.	21	.
CCc1ccc(-c2[nH]nc3nc(-c4cc(OC)ccc4OC)cc(C(=O)O)c23)cc1	0	.	.	.	.
COc1ccccc1CNC(=O)CCn1cnc2ccccc2c1=O	0	.	.	-5	.
COC(=O)c1cc(NC(=O)c2sc3ncn(Cc4cccc(F)c4)c(=O)c3c2C)cc(C(=O)OC)c1	0	.	.	19	.
COc1cc(/C=N/NC(=O)CC2(C)OCCCO2)ccc1OCc1ccc(Cl)cc1Cl	0	-3	-1	-6	31*
COCCCn1c(SCC(=O)c2c(N)n(C3CC3)c(=O)[nH]c2=O)nnc1-c1ccccc1Cl	.	-5	-2	.	.
CCN(CC)S(=O)(=O)c1ccc(NC(=O)c2ccc(CN3CCOCC3)cc2)cc1	1	-10	0	30*	8
Cc1ccc(C)c(N2CCN(CCCNC(=O)Cn3cccc3C(=O)c3ccccc3)CC2)c1	0	-26	-2	-46	41*
CC1(C(=O)NNC(=O)c2cccc([N+](=O)[O-])c2)CC1(Br)Br (stereo unspecified)	0	-4	2	-4	2
SMILES	D2 ag-1	D2 PAM-1	D2 ag-2	D2 PAM-2	D2 antag
O=C(/C=C/c1cccs1)NC1CCS(=O)(=O)C1 (stereo unspecified)	32*	-1	2	-8	-9
CCCC(=O)CN1C(=O)C2(OCCO2)c2ccccc21	0	-17	-1	36*	-13
CCN(CCCNC(=O)c1ccc(Sc2ccc(Cl)cc2)c(NC(C)=O)c1)c1ccccc1	1	.	.	10	.
O=C(c1cc([N+](=O)[O-])ccc1Cl)N1CCN(Cc2ccc3c(c2)OCO3)CC1	1	1	0	5	44*
Cc1cccc(COc2ccc(/C=C3/C(=O)N(C)C(=S)N3C)cc2)c1	-1	-1	1	-2	31*
CC(NC(=O)c1ccc2c(c1)N(Cc1ccc(Cl)cc1)C(=O)c1ccccc1S2=O)c1ccccc1 (stereo unspecified)	1	.	.	0	.
COc1ccc(N2CCN(CCCn3c(=S)[nH]c4ccccc4c3=O)CC2)cc1	0	-7	8	-30	-41
Cc1cccc(C)c1OCC(=O)NCC1(N2CCOCC2)CCCCC1	-2	.	.	-19	.
CCn1nc(CC(=O)Nc2ccc(-n3cnnn3)c(C)c2)c2ccccc2c1=O	-1	-7	-4	0	1
CCC(NC(=O)Nc1cc(Cl)ccc1OC)c1c(-n2cccc2)sc2c1CCN(C)C2 (stereo unspecified)	1	.	.	-7	.
CCOP(=O)(c1ccccc1)c1nc(-c2ccc(F)cc2)oc1N1CCCCC1 (stereo unspecified)	0	-14	-4	11	32*
CC(C)Cn1c(=O)c2sccc2n2c(CCCC(=O)Nc3ccc(Cl)cc3)nnc12	-1	.	.	1	.
O=[N+]([O-])c1ccccc1OCC(O)CN1CCN(CC(O)COc2ccccc2[N+](=O)[O-])CC1 (stereo unspecified)	1	-65	-2	-22	92*
Cc1n[nH]c(C)c1N1C(=O)c2cccc3c(N4CCCCCC4)ccc(c23)C1=O	84*	-8	1	3	20
CC1CCN(CCCCOc2cccc(C(C)C)c2)CC1	0	-12	0	-29	58*
COc1ccc(-n2c(=O)c3c(c4cc(OC)ccc4n3C)n(Cc3cc(C)ccc3C)c2=O)cc1	1	.	.	4	.
CSc1ccccc1NC(=O)Nc1ccc(Cl)cc1	1	-8	1	-26	31*
CC(C)C(=O)Nc1nnc(Cc2ccccc2)s1	1	-3	-3	6	30*
CNC(=O)c1nn(-c2ccccc2)ccc1=O	1	0	-2	-4	-16
CCCN(Cc1cccs1)C(=O)Nc1cc(C)cc(C)c1	-2	.	.	3	.
Clc1cccc(N2CCN(CCNc3nc4ccccc4n4cnnc34)CC2)c1	4	-16	3	-21	42*
